aDG glyco up: alpha-DG glycosylation activation; Pro5-aDG cells, alpha-DG glycosylation AlphaScreen (IIH6); 0% Pro5, 100% B10-LARGE cell signal; activation, % at 10 µM; actives 0.22% (n = 360,000); AID 624168;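 active means activation of at least 8% versus controls, or a plate z-score of at least 8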;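 further: Pro5 are CHO cells carrying HIG-tagged alpha-DG that lacks glycosylation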
GC-A act: GC-A (human) enzyme activation. P16066. HEK293 GC-A cells, cGMP TR-FRET, EC30 ANP; 0% at EC30 ANP, 100% saturating ANP. activation, % at 10 µM. actives 0.14% (n = 370,000); in the data active means activation above about 40%
NPR2 activator: GC-B (human) receptor activation; AID 1920062; P20594; activation, % at 10 µM; HEK293-GC-B cells, CNP EC30, cGMP TR-FRET; 0% at EC30 CNP, 100% saturating CNP; actives 0.11% (n = 370,000);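 active means activation at 10 µM reaching about 35% in either raw or pattern-adjusted values, limit read from the data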
FAS TE block: inhibitors of human fatty acid synthase thioesterase domain; AID 602261; P49327; actives 0.67% (n = 360,000); recombinant FAS-TE, OMFH fluorogenic substrate, fluorescence endpoint; inhibition, % at 15 µM;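 active means compounds whose normalised, plate-corrected inhibition of enzyme fluorescence in the single-dose primary screen is 50% or more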;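 further: 0% = DMSO with enzyme and 100% = substrate without enzyme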
FAS-TE conf: FAS thioesterase (human) inhibition, confirmation. shares compounds with FAS TE block. recombinant FAS-TE, OMFH fluorogenic substrate, fluorescence. inhibition, % at 15 µM. actives 45% (n = 2,300). AID 624325;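 active means compounds inhibiting the enzyme by at least 50% at 15 µM in any one of the replicates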;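 further: 0% = enzyme with DMSO only and 100% = wells lacking enzyme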
* hit, by the source's call; . = no result shown. Rows were chosen to be rich in hits. Some 1.1% of all compounds tested hit in one or more screens of this group.

SMILES	aDG glyco up	GC-A act	NPR2 activator	FAS TE block	FAS-TE conf
Cc1ccc(C)c(NC(=O)CNS(=O)(=O)c2ccc3[nH]c(=O)oc3c2)c1	.	2.4	3.3	.	.
CC(=O)Oc1ccc(/C=c2\sc3ncnn3c2=O)cc1	-0.2	-0.5	-3.6	-6.7	.
Cc1cccc([C@@H]2[C@@H]3C(=O)N(Cc4ccccc4)C(=O)[C@@H]3[C@]3(Cc4ccccc4)C(=O)N(c4ccc(C(F)(F)F)cc4)C(=O)N23)c1	0.7	2.9	2.5	90.3*	27.4
Cc1nc2ccccn2c1-c1csc(Nc2cccc(O)c2)n1	0.2	1.1	0.3	2.0	.
O=C(CCNC(=O)c1ccc([N+](=O)[O-])cc1)NCC1COc2ccccc2O1 (stereo not drawn)	0.0	7.9	-1.6	41.9	.
CCn1c(COc2ccc(C)cc2)nnc1SCC(=O)Nc1ccc(C(=O)OC)cc1	.	-2.4	1.9	.	.
COc1cc(/C=N/N(C)c2ccccc2)cc(Cl)c1O	-0.4	-2.1	-5.4	73.3*	57.1*
CC[C@@]12C(=O)N(c3cccc(F)c3)C(=O)N1[C@H](c1cccc(C)c1)[C@@H]1C(=O)N(Cc3ccccc3)C(=O)[C@@H]12	0.4	-8.3	-17.4	15.6	.
CN(C)S(=O)(=O)c1ccc(N2CCCC2)c(C(=O)OCC(=O)NC2(C#N)CCCCC2)c1	-0.4	.	.	1.9	.
O=C(Cn1c(=O)c2sccc2n(Cc2cccc([N+](=O)[O-])c2)c1=O)NCCc1ccccc1	0.4	-0.9	7.3	57.1*	62.8*
COC(=O)[C@H](C(C)C)N(CCCc1cn(Cc2ccccc2)nn1)S(=O)(=O)c1ccccc1Br	.	-1.0	7.9	.	.
COc1ccc([C@@H]2[C@@H]3C(=O)N(C(C)(C)C)C(=O)[C@@H]3[C@]3(Cc4ccc(Cl)cc4)C(=O)N(c4ccc(OC)cc4)C(=O)N23)cc1	-0.2	-3.2	-1.6	92.4*	28.5
O=C(c1ccoc1)N1CCC2(CC1)Oc1ccc(F)cc1C(=O)C21CC(c2ccccc2)=NO1 (stereo not drawn)	0.0	-7.2	3.7	14.5	.
Cc1ccc(NC(=O)c2nc[nH]c2C(=O)NCCN(CCNC(=O)c2[nH]cnc2C(=O)Nc2ccc(C)cc2)CCNC(=O)c2[nH]cnc2C(=O)Nc2ccc(C)cc2)cc1	-0.2	-0.3	-3.4	54.0*	18.1
CS(=O)(=O)N1CCc2cc(-c3csc(NC(=O)Cc4cccs4)n3)ccc21	0.0	-1.3	5.0	62.0*	29.1*
Cc1cn(C2OC(COC(=O)c3ccccc3)C(OC(=O)c3ccccc3)C2OC(=O)c2ccccc2)c(=O)[nH]c1=O (stereo not drawn)	0.4	-3.6	3.9	86.7*	5.2
COCCCNC(=O)C[C@H]1C[C@H](C(=O)N2CCOCC2)[C@@]2(CCC3CCCC3)c3[nH]c4cc(-c5ccco5)ccc4c3CCN2C1=O	-0.1	-3.1	7.3	59.4*	29.3*
Cc1cccc(NCCC(=O)c2ccc(Br)cc2)c1	0.2	3.2	-9.3	17.5	.
O=S(=O)(Nc1cccc(-c2ccc(N3CCCCCC3)nn2)c1)c1ccccc1Cl	0.7	-3.0	1.9	50.1*	10.7
O=C(CSc1nc2nc3c(cc2c(=O)n1-c1ccccc1)CCCC3)Nc1cccc2ccccc12	0.1	-5.8	-6.8	62.9*	17.1
COc1cc([N+](=O)[O-])cc(/C=N/NC(=O)c2cc(C)nc3ccccc23)c1O	0.0	-4.8	0.7	53.9*	66.6*
Cc1ccccc1CN1CCCCC(NC(=O)c2c(F)cccc2F)C1=O (stereo not drawn)	.	1.2	-2.5	.	.
CC(=O)O[C@@H]1CCC[C@@]2(C(=O)N(Cc3ccccc3)c3ccc(-c4c(C)noc4C)cc32)[C@H]1NC(=O)CCc1ccccc1	.	-19.9	-12.8	.	.
CCC1CCCCN1c1ccc([N+](=O)[O-])cc1/C=N/NC(=O)Cn1c2ccccc2c(=O)c2ccccc21 (stereo not drawn)	5.0	-2.2	2.4	60.4*	21.0
Cc1ccc2nc(SCc3ccc([N+](=O)[O-])cc3)nc(C)c2c1	0.5	-2.2	-1.5	35.5	.
SMILES	aDG glyco up	GC-A act	NPR2 activator	FAS TE block	FAS-TE conf
CC(C)C(NC(=O)C12CC3CC(CC(C3)C1)C2)C(=O)N/N=C/C1=C(N2CCOCC2)C(=C\c2ccc([N+](=O)[O-])cc2)/CC1 (stereo not drawn)	-0.1	-1.3	-6.3	78.7*	7.2
C=CCOC(=O)COc1ccc2c(C)c(CC)c(=O)oc2c1	-0.1	16.1	13.5	69.8*	73.4*
COC(=O)[C@@]12CCCCC3=C1N(CCC3)C(=O)[C@H]2CC(=O)N1CCC(c2ccccc2)CC1	.	0.8	-0.3	.	.
O=C(Nc1nc(-c2ccc(S(=O)(=O)N3CCCC3)cc2)cs1)C1COc2ccccc2O1 (stereo not drawn)	-0.2	0.0	7.3	89.6*	43.1*
O=C(Nc1ccc(Cl)cc1)N1CCCN(c2ccc(C(F)(F)F)cc2[N+](=O)[O-])CC1	1.1	-17.0	-12.4	54.5*	20.9
CC(=O)N1N=C(c2cccc([N+](=O)[O-])c2)OC1c1ccc(Cl)cc1Cl (stereo not drawn)	-0.6	-1.9	4.5	53.3*	39.5
CC(C)C(=O)Oc1ccc(CO)cc1[C@H](CCN(C(C)C)C(C)C)c1ccccc1	.	-25.9	-15.1	.	.
O=[N+]([O-])c1ccc(CSc2ccc(S(=O)(=O)N3CCCC3)cn2)cc1	0.1	.	.	58.5*	53.7*
COC(=O)C1CN(C2CCCC2)CCS(=O)(=O)N1Cc1ccc(C)cc1 (stereo not drawn)	.	0.8	0.5	.	.
CN1C(=O)c2cc(NC(=O)Nc3ccccc3)ccc2OC[C@H]2O[C@@H](CC(=O)Nc3cc(F)ccc3F)CC[C@@H]21	.	2.0	-2.1	.	.
N#Cc1ccc(CSc2ccc(S(=O)(=O)N3CCCC3)cn2)cc1	-0.2	-2.1	-2.6	63.9*	63.6*
Cn1nc(C(=O)Nc2ccc(Cl)c(S(=O)(=O)N3CCOCC3)c2)c2ccccc2c1=O	-0.3	1.6	1.9	15.7	.
Cc1cc(N2CCN(CC(C)(C)O)C[C@H]2C)ccc1N1CCN(Cc2ccccc2)[C@H](C)C1	.	1.0	5.2	.	.
Cc1ccc(/C=c2\sc3nc(-c4cccnc4)nn3c2=O)cc1	0.0	14.6	-6.1	-4.5	.
C=CCN(C(=O)[C@@H](C)[C@@H](O)c1ccc(C(C)=O)cc1)c1ccccc1	.	0.7	1.5	.	.
COc1cccc(C(=O)N[C@H](C(=O)N2CCC[C@H]2C(=O)NCCc2ccccc2Cl)C(C)C)c1	.	-0.3	-4.2	.	.
CC(=O)c1cccc2c1OC(C)C(=O)N2Cc1ccc(Cl)cc1 (stereo not drawn)	0.5	-3.5	2.1	57.4*	62.3*
Cc1ccccc1CN1CCCCC(NC(=O)c2ccc3ccccc3c2)C1=O (stereo not drawn)	.	4.2	-2.7	.	.
COc1ccc(N2C(=O)c3n[nH]c(C)c3C2c2cccc(C(F)(F)F)c2)cc1 (stereo not drawn)	.	-19.2	-22.5	.	.
